Results on nine compounds are retold here after PubChem BioAssay (NCI).

Assay [1] in a line: NCI Yeast Anticancer Drug Screen. Data for the rad50 strain (AID 155).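 Also: 0% = growth of vehicle-only cultures of the same strain.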 The settings on record: S. cerevisiae rad50 strain growth inhibition, hits give high values. Summed up: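 Yeast carrying a defined DNA repair defect were exposed to test compounds, and growth was compared with vehicle-treated controls to give percent inhibition.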
Assay [2] can be described thus: NCI Yeast Anticancer Drug Screen. Data for the mec2-1 strain (AID 157). The settings on record: S. cerevisiae mec2-1 strain, hits give high values. Summed up: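 Readout is yeast growth inhibition, normalised to vehicle-treated controls, in the mec2-1 strain exposed to compound.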
The nature of assay [3]: NCI Yeast Anticancer Drug Screen. Data for the sgs1 mgt1 strain (AID 161).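 Also: 0% = growth of cultures given vehicle only.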 The settings on record: S. cerevisiae sgs1 mgt1 strain, hits give high values. Summed up:
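Yeast cells carrying a defined DNA-repair defect were exposed to test compounds. Growth inhibition was measured relative to vehicle-treated controls.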

Assay [4] is described as follows: NCI Yeast Anticancer Drug Screen. Data for the cln2 rad14 strain (AID 165).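 Also: 0% = growth equal to vehicle treated cultures.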 The settings on record: S. cerevisiae cln2 rad14 strain, hits give high values. In short, it runs like this: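 Relative to vehicle controls, growth inhibition of compound-treated cln2 rad14 yeast was recorded.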
A short description of assay [5]: NCI Yeast Anticancer Drug Screen. Data for the bub3 strain (AID 167). Conditions: S. cerevisiae bub3 mutant strain, hits give high values. In short, it runs like this:
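Compounds were applied to a genetically altered yeast strain carrying a cell-cycle control defect. Growth inhibition was scored against vehicle-treated controls.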

Assay [6] is described as follows: NCI Yeast Anticancer Drug Screen. Data for the mlh1 rad18 strain (AID 175). The settings on record: S. cerevisiae mlh1 rad18 strain growth inhibition, hits give high values. Summed up: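 Test agents were incubated with a yeast strain of defined genotype (DNA damage repair defect). Inhibition of growth was derived by comparison with vehicle-exposed cultures.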
Where [7] appears, read: at 5.0 µM (retest, dose inferred, filed as 0.5).
The mark [8] stands for this setting: at 50.0 µM (retest, dose inferred, filed as 5.0).

About 79,000 compounds went through this panel and 15% of them were active in at least one assay; those are over-represented in the sample as a whole. A number with no mark means an inactive call. Active and inactive are the calls of the source. Rule as the data show it: active = growth inhibition above about 70%; inactive = the rest.

Consider `C/C(=N/Nc1ccccc1)C(=O)O`, for which the growth inhibition is 18% in assay [1] (setting [7]); 97% (active) in assay [1] (setting [8]); 97.8% (active) in assay [1] (at 50.0 µM); 6% in assay [2] (setting [7]); 88% (active) in assay [2] (setting [8]); 97.8% (active) in assay [2] (at 50.0 µM). The growth inhibition is 11% in assay [3] (setting [7]); 50% in assay [3] (setting [8]); 97.7% (active) in assay [3] (at 50.0 µM); 8% in assay [4] (setting [7]); 96% (active) in assay [4] (setting [8]); 98% (active) in assay [4] (at 50.0 µM). Besides, the growth inhibition in assay [5] (setting [7]) is 6%; in assay [5] (setting [8]), 96% (active); in assay [5] (at 50.0 µM) it was 97.4% (active); in assay [6] (setting [7]), 28%; in assay [6] (setting [8]) it was 98% (active); in assay [6] (at 50.0 µM), 97.2% (active).

For `COc1ccc(CN(C)c2c(C)ccc3ccccc23)cc1`, the growth inhibition in assay [1] (setting [7]) was 10%; in assay [1] (setting [8]), 85% (active); in assay [1] (at 50.0 µM) it was 5.3%; in assay [2] (setting [7]), 2%; in assay [2] (setting [8]) it was 58%; in assay [2] (at 50.0 µM) it was -2.9%. In addition, the growth inhibition in assay [3] (setting [7]) is 2%; in assay [3] (setting [8]), 78% (active); in assay [3] (at 50.0 µM), 23.3%; in assay [4] (setting [7]) it was 2%; in assay [4] (setting [8]), 59%; in assay [4] (at 50.0 µM), -15.2%. In addition, the growth inhibition in assay [5] (setting [7]) is 1%; in assay [5] (setting [8]), 98% (active); in assay [5] (at 50.0 µM), 79.6% (active); in assay [6] (setting [7]), 3%; in assay [6] (setting [8]), 78% (active); in assay [6] (at 50.0 µM), 13.2%.

As for `CCOC(=O)C(C)(c1c(C)[nH]c2ccccc12)c1c(C)[nH]c2ccccc12`, the growth inhibition was 1% in assay [1] (setting [7]); 96% (active) in assay [1] (setting [8]); 94.8% (active) in assay [1] (at 50.0 µM); -1% in assay [2] (setting [7]); 94% (active) in assay [2] (setting [8]); 95.6% (active) in assay [2] (at 50.0 µM). Besides, the growth inhibition is 3% in assay [3] (setting [7]); 87% (active) in assay [3] (setting [8]); 95.8% (active) in assay [3] (at 50.0 µM); 4% in assay [4] (setting [7]); 95% (active) in assay [4] (setting [8]); 93% (active) in assay [4] (at 50.0 µM). For the same compound, the growth inhibition in assay [5] (setting [7]) was 6%; in assay [5] (setting [8]) it was 96% (active); in assay [5] (at 50.0 µM) it was 95.5% (active); in assay [6] (setting [7]), 5%; in assay [6] (setting [8]), 92% (active); in assay [6] (at 50.0 µM), 95.3% (active).

In the case of `O=[N+]([O-])/C(C(Cl)=C(Cl)Cl)=C(/Nc1ccccc1)Sc1ccccc1`, the growth inhibition is 62% in assay [1] (setting [7]); 99% (active) in assay [1] (setting [8]); 17.1% in assay [1] (at 50.0 µM); 41% in assay [2] (setting [7]); 99% (active) in assay [2] (setting [8]); 70.2% (active) in assay [2] (at 50.0 µM). In addition, the growth inhibition is 64% in assay [3] (setting [7]); 99% (active) in assay [3] (setting [8]); 66.5% in assay [3] (at 50.0 µM); 49% in assay [4] (setting [7]); 99% (active) in assay [4] (setting [8]); 23.8% in assay [4] (at 50.0 µM). Besides, the growth inhibition in assay [5] (setting [7]) is 51%; in assay [5] (setting [8]), 99% (active); in assay [5] (at 50.0 µM) it was 64.2%; in assay [6] (setting [7]) it was 78% (active); in assay [6] (setting [8]), 99% (active); in assay [6] (at 50.0 µM), 84.8% (active).

For the compound `CC(=O)O/C=C\COC(C)=O`, the growth inhibition in assay [1] (setting [7]) was 4%; in assay [1] (setting [8]) it was 4%; in assay [1] (at 50.0 µM), 79.8% (active); in assay [2] (setting [7]) it was 2%; in assay [2] (setting [8]), -2%; in assay [2] (at 50.0 µM), 47.8%. The growth inhibition in assay [3] (setting [7]) is 3%; in assay [3] (setting [8]), 2%; in assay [3] (at 50.0 µM), 42.5%; in assay [4] (setting [7]) it was 3%; in assay [4] (setting [8]) it was -2%; in assay [4] (at 50.0 µM) it was 33.5%. In addition, the growth inhibition was 6% in assay [5] (setting [7]); 1% in assay [5] (setting [8]); 86.3% (active) in assay [5] (at 50.0 µM); 2% in assay [6] (setting [7]); 6% in assay [6] (setting [8]); 39.3% in assay [6] (at 50.0 µM).

For the compound `O=S(=O)(Cl)c1ccc(Br)cc1`, the growth inhibition in assay [1] (setting [7]) was 45%; in assay [1] (setting [8]) it was 99% (active); in assay [1] (at 50.0 µM) it was 37.3%; in assay [2] (setting [7]), 68%; in assay [2] (setting [8]), 100% (active); in assay [2] (at 50.0 µM), -4.55%. The growth inhibition in assay [3] (setting [7]) is 72% (active); in assay [3] (setting [8]), 99% (active); in assay [3] (at 50.0 µM), 0.15%; in assay [4] (setting [7]), 21%; in assay [4] (setting [8]), 100% (active); in assay [4] (at 50.0 µM) it was -76.1%. Moreover, the growth inhibition is 84% (active) in assay [5] (setting [7]); 99% (active) in assay [5] (setting [8]); 9.25% in assay [5] (at 50.0 µM); 28% in assay [6] (setting [7]); 99% (active) in assay [6] (setting [8]); 0.55% in assay [6] (at 50.0 µM).

For `N=C(N)c1ccc(N=Nc2cc(/C=C/c3ccccc3)ccc2O)cc1`, the growth inhibition in assay [1] (setting [7]) is 24%; in assay [1] (setting [8]) it was 98% (active); in assay [1] (at 50.0 µM), 97.7% (active); in assay [2] (setting [7]), 2%; in assay [2] (setting [8]) it was 99% (active); in assay [2] (at 50.0 µM) it was 99% (active). Moreover, the growth inhibition was 24% in assay [3] (setting [7]); 98% (active) in assay [3] (setting [8]); 98.5% (active) in assay [3] (at 50.0 µM); 3% in assay [4] (setting [7]); 98% (active) in assay [4] (setting [8]); 98.3% (active) in assay [4] (at 50.0 µM). Also, the growth inhibition in assay [5] (setting [7]) was 2%; in assay [5] (setting [8]), 98% (active); in assay [5] (at 50.0 µM) it was 98% (active); in assay [6] (setting [7]) it was 7%; in assay [6] (setting [8]) it was 98% (active); in assay [6] (at 50.0 µM), 98.8% (active).

For the compound `O=C(Nc1ccccc1)c1cc(Cl)ccc1O`, the growth inhibition in assay [1] (setting [7]) was -12%; in assay [1] (setting [8]) it was 33%; in assay [1] (at 50.0 µM), 62.8%; in assay [2] (setting [7]), 3%; in assay [2] (setting [8]) it was 46%; in assay [2] (at 50.0 µM) it was 76% (active). For the same compound, the growth inhibition is 32% in assay [3] (setting [7]); 61% in assay [3] (setting [8]); 71.8% (active) in assay [3] (at 50.0 µM); 24% in assay [4] (setting [7]); 33% in assay [4] (setting [8]); 58.5% in assay [4] (at 50.0 µM). Besides, the growth inhibition was 25% in assay [5] (setting [7]); 49% in assay [5] (setting [8]); 74.7% (active) in assay [5] (at 50.0 µM); 21% in assay [6] (setting [7]); 74% (active) in assay [6] (setting [8]); 84% (active) in assay [6] (at 50.0 µM).

As to `Cc1nc(N)sc1N=Nc1cccc(Cl)c1Cl`, the growth inhibition was -5% in assay [1] (setting [7]); 39% in assay [1] (setting [8]); 71.5% (active) in assay [1] (at 50.0 µM); -8% in assay [2] (setting [7]); 56% in assay [2] (setting [8]); 50.4% in assay [2] (at 50.0 µM). Further, the growth inhibition in assay [3] (setting [7]) was 3%; in assay [3] (setting [8]), 70% (active); in assay [3] (at 50.0 µM), 66.2%; in assay [4] (setting [7]) it was 0%; in assay [4] (setting [8]) it was 4%; in assay [4] (at 50.0 µM) it was 53.8%. Further, the growth inhibition in assay [5] (setting [7]) was -2%; in assay [5] (setting [8]) it was 23%; in assay [5] (at 50.0 µM), 75.8% (active); in assay [6] (setting [7]), 21%; in assay [6] (setting [8]) it was 79% (active); in assay [6] (at 50.0 µM), 84.2% (active).
